This is one part of a sample in which hits are shown more often than they occur.
IL1B secr inh: inhibitors of inflammasome signaling (IL-1 beta secretion). THP-1 LPS/ATP IL-1B secretion, AlphaLISA, 16 h; hits give low values. activity change, % at 57.5 µM. hit rate 4.7% among 360,000. AID 743279; in the data active means activity change below about -50%; inconclusive means mostly about -30% to -49%
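THP-1 cells pretreated 1 hr with compounds (up to 57.5 uM final), then stimulated with LPS (250 ng/mL final) plus ATP (1.25 mM final); secreted IL-1B measured by AlphaLISA after 16 hr, decreased signal indicating inhibition.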
HT1080NT lethal: kills 2HG-producing HT-1080-NT fibrosarcoma cells; Potency, µM (highest dose often 46.1 µM), usual class: cytotoxic; hit rate 1.6% among 360,000; HT-1080-NT fibrosarcoma viability, CellTiter-Glo ATP luminescence, 48 h;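 further: NT is the 2HG producing partner of a matched IDH1 knockdown line; nearly all actives have a fitted effect of over 55% in size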
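Compounds were tested in concentration-response format on HT-1080-NT cells for 48 hours at 37 degrees C. Cell viability came from CellTiter-Glo luminescence; curves were classified by r2, response magnitude and activity.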
12-LOX inh: blocks human arachidonate 12S-lipoxygenase; purified 12hLO, xylenol orange hydroperoxide absorbance; hit rate 1.1% among 580,000; P18054; Potency, µM (titrated, usually from 108 µM), most hits filed as inhibitors
Target sequence (P18054 whole entry, looked up): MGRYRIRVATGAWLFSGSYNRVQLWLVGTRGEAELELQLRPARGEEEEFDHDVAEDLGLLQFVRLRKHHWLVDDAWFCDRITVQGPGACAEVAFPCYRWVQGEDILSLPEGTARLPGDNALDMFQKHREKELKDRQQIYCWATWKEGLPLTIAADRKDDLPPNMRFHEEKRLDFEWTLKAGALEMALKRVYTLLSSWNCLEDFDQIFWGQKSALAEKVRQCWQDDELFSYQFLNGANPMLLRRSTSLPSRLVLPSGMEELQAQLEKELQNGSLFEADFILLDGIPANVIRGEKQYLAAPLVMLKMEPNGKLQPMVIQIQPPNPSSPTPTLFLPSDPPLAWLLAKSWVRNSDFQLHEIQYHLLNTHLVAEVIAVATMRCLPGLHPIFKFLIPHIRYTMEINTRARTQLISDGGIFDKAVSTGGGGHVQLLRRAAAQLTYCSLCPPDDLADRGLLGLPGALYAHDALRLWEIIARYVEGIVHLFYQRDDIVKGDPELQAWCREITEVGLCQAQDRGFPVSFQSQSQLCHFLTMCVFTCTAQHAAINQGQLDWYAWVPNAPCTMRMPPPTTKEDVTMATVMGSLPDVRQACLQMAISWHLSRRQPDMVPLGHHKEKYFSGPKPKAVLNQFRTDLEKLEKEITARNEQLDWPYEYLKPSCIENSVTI
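Purified human 12hLO (150 nM final) in 25 mM Hepes, 0.01% Triton X-100, pH 7.0 was preincubated 15 min at room temperature with compound. Then 40 uM arachidonic acid was added, 30 min. Hydroperoxide was read by Fe-XO absorbance ratio 573/405 nm.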
TDP1 cell CPT: growth inhibition of DT40 Tdp1-/-;hTDP1 cells with camptothecin (screen for TDP1 inhibitors). hit rate 12% among 420,000. Potency, µM (highest dose often 46.2 µM), most hits filed as inhibitors. AID 686979. chicken DT40 Tdp1-/-;hTDP1 cells + 20 nM CPT, ATP luminescence, 48 h; further: nearly all actives have a fitted effect of over 55% in size
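Cell growth measured by CellTiter-Glo luminescence after a minimum 48 h, 37 C compound exposure with 20 nM CPT in Tdp1-knockout DT40 cells stably expressing hTDP1, seeded 400/well; qHTS titration format.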
HT1080 IDH1KD tx: kills HT-1080 cells with IDH1 knockdown. HT-1080 IDH1 knockdown viability, ATP luminescence, 48 h. Potency, µM (highest dose often 46.1 µM), most hits filed as cytotoxic. hit rate 2% among 360,000
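Viability of IDH1-knockdown HT-1080 fibrosarcoma cells was assessed by CellTiter-Glo after 48 h at 37 °C with titrated compound; concentration-effect curves were classified by fit quality and response size.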
TDP1 cell noCPT: qHTS for Inhibitors of human tyrosyl-DNA phosphodiesterase 1 (TDP1): qHTS in cells in absence of CPT. DT40 Tdp1-/- hTDP1 cells, no CPT, ATP luminescence, 48 h. Potency, µM (titrated, usually from 46.2 µM), most hits filed as inhibitors. hit rate 15% among 420,000. AID 686978, 2013; further: nearly all actives have a fitted effect of over 55% in size
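DT40 Tdp1-/-;hTDP1 cells, no CPT (DMSO vehicle only), 400 cells/well; compounds pin-transferred; ≥48 hr, 37 °C; CellTiter-Glo 30 min RT dark, luminescence read.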
A number is an active result; i = inactive; ? = inconclusive; nt = no result given; ! = a repeat was not active. Unless noted, the call rests on the fitted dose curve; in most records, active means well fitted curve in the direction sought with a large enough effect; inconclusive means small, poorly fitted or top-dose-only effect, or another doubt; inactive means no such curve, though single readings can be large; an effect the other way counts as inactive or inconclusive.

SMILES | IL1B secr inh | HT1080NT lethal | 12-LOX inh | TDP1 cell CPT | HT1080 IDH1KD tx | TDP1 cell noCPT
COc1ccc(Cn2c(=O)c3ccccc3n3c(-c4ccc(C)cc4)nnc23)cc1 | nt | nt | i | ? | nt | ?
C=CCn1c(COc2ccc(F)cc2)nnc1SCC(=O)NC1CC1 | i | i | i | i | i | i
Cc1ccc(C)c(N(C)C(=O)COc2cc(=O)n(C)c3ccccc23)c1 | i | i | i | ? | i | ?
Cc1ccc(C(O)CCc2ccc(N)cc2)cc1 (configuration not stated) | i | i | i | i | i | i
CCOC(=O)C1=CC[C@H]2c3c(c4ccc(OC)cc4n3C)C(=O)C1N2S(=O)(=O)c1ccc(C)cc1 | i | 18.4µM | i | 5.8µM | ? | 4.61µM
COc1cc(C#Cc2c(-c3cncn3C)n(C)c3ccc(-c4ccc5cc[nH]c5c4)cc23)cc(OC)c1 | i | ? | i | 18µM | i | ?
O=C(Nc1nc(-c2ccccn2)cs1)c1cccc(-n2cnnn2)c1 | i | ? | i | 5.17µM | ? | 4.61µM
O=C(NCc1ccccn1)c1ccc2c(=O)n3nc(Nc4ccccc4)sc3nc2c1 | i | ? | i | ? | ? | i
Cc1cc(C)nc(N2CCC(C(=O)Nc3ccc(Oc4ccccc4)cc3)CC2)n1 | i | i | i | 5.8µM | i | 8.2µM
O=C(Cc1ccccc1)Nc1nc(-c2cccc([N+](=O)[O-])c2)cs1 | i | i | i | i | i | ?
CC(C)(C)[C@@H]1C=C(C(=O)N2CCN(Cc3ccccc3)CC2)O[C@H](OCc2ccc(CO)cc2)C1 | i | i | i | 13µM | i | ?
Cc1cc2c(nc1C)oc1c(=O)n(CC(=O)N3CCCCC3)cnc12 | nt | nt | i | nt | nt | nt
Clc1ccc(-c2nc3cnccn3c2Nc2ccc3c(c2)OCO3)cc1 | i | i | ? | ? | i | 20.6µM
N#CCCn1cc(C=C(C#N)C#N)c(-c2ccc(Cl)cc2)n1 | i | i | i | 16µM | i | ?
Cc1cccc(C)c1-n1nnnc1C(C)(C)N1CCN(N=O)CC1 | i | i | ? | i | i | i
CN1C[C@H](NCc2nccs2)CCC[C@@H](C(=O)NC2CCOCC2)CC1=O | nt | nt | i | nt | nt | nt
COCCNC(=O)N1CCCC(c2noc(COc3ccccc3F)n2)C1 (configuration not stated) | nt | nt | i | nt | nt | nt
Cc1nn(Cc2ccccc2)c(C)c1NC(=O)c1cc(C(C)C)on1 | nt | nt | i | ? | nt | ?
O=C(c1cc(C2CC2)nc2ccccc12)N1N=C(C(F)F)CC1(O)C(F)F (configuration not stated) | i | i | i | ? | i | ?
COC(=O)CCC(=O)N(C)CC1CCCN(CCc2cccc(C(F)(F)F)c2)C1 (configuration not stated) | i | i | i | i | i | i
COc1ccc2[nH]cc(C3CC(=O)Oc4c3c(=O)n(C)c3ccccc43)c2c1 (configuration not stated) | nt | nt | i | nt | nt | nt
O=C(CSc1nnc(-c2c[nH]c3ccccc23)o1)N1CCCCC1 | i | i | i | i | i | ?
CCOC(=O)c1c(-c2ccccc2)csc1NC(=O)CSc1nnnn1C | i | ? | i | 18µM | 11µM | ?
COc1ccc(OC)c(S(=O)(=O)NCCS(=O)(=O)N2CCN(c3ccccc3)CC2)c1 | i | i | i | 21µM! | i | 16µM!
CCCn1nc(C(=O)Nc2ccc3c(c2)OCCO3)c2ccccc2c1=O | nt | i | i | ? | i | ?
SMILES | IL1B secr inh | HT1080NT lethal | 12-LOX inh | TDP1 cell CPT | HT1080 IDH1KD tx | TDP1 cell noCPT
Cn1cc(SCC(=O)N2CCN(c3ccccc3)CC2)c2ccccc21 | i | i | i | 20.6µM | i | ?
COc1cccc(-c2cc3c(ccn3C)c(C(=O)NCc3c(C)cc(C)[nH]c3=O)n2)c1 | nt | nt | i | nt | nt | nt
CCCNc1ccc(-c2nc(-c3ccco3)no2)cc1[N+](=O)[O-] | nt | nt | ? | i | nt | i
COc1ccc(-c2nc(-c3ccc4c(c3)OCO4)[nH]c2-c2ccc(OC)cc2)cc1 | ? | 18.4µM | i | ? | ? | ?
O=C(CSc1ncnc2c1nnn2-c1ccc(F)cc1)NCc1ccco1 | i | i | i | ? | i | 15µM
CCNC(=O)N1CCOc2ccc(CN3CCOCC3)cc2C1 | nt | nt | i | nt | nt | nt
CC(C)(C)c1ccc(S(=O)(=O)NCCc2ccncc2)cc1 | i | i | i | ? | i | 16µM
COc1cccc(CN2CCCC(c3nc(C)ncc3-c3ccc(F)cc3)C2)c1OC (configuration not stated) | nt | nt | i | ? | nt | 21µM
COc1ccc(C)cc1NS(=O)(=O)c1cc(Br)cc2c1N(C(C)=O)C(C)C2 (configuration not stated) | nt | nt | i | ? | nt | 18.4µM
O=S(=O)(c1ccccc1)N1CCC2(CC1)OCCN2S(=O)(=O)c1cccs1 | i | i | i | ? | i | 20.6µM
CCOC(=O)c1cc2ccccc2n1C1CCN(CCc2ccccc2)CC1 | i | ? | i | 9.2µM | ? | 7.3µM
COC(=O)[C@H](Cc1ccccc1)NCCCn1cnc(C(=O)Nc2ccc(C)c(C)c2)n1 | i | i | i | ? | i | 18.4µM
O=C(Nc1ccc(Br)cc1)c1cccc(-n2cnnn2)c1 | i | i | i | ? | i | i
C#CCN(C[C@@H]1[C@@H](OC(=O)NCc2ccccc2)[C@@H](OC(=O)NCc2ccccc2)Cn2c(=O)n(CCCCCC)c(=O)n21)S(=O)(=O)c1ccc(C)cc1 | i | i | i | ? | i | ?
CN(C)S(=O)(=O)c1cccc(NC(=O)CSc2nc3ccccc3[nH]2)c1 | -61.0 | i | i | ? | ? | ?
COC(=O)c1ccc(NC(=O)CSc2nc3ncccc3[nH]2)cc1 | i | i | i | i | i | 21µM
CCC(C)(C)c1ccc(OCC(O)CNCc2ccccc2)c(C(C)(C)CC)c1 (configuration not stated) | nt | nt | 45µM | nt | nt | nt
COc1ccccc1CNC(=O)c1ccc2c(c1)N(Cc1ccc(C)cc1)CCS2 | nt | nt | i | 16µM | nt | ?
Cc1ccc(C(NC(=O)C(C)C)c2cccnc2)cc1C (configuration not stated) | nt | nt | i | nt | nt | nt
Cc1ccc(Nc2c([N+](=O)[O-])ccc3c2=NC2(CCCCC2)N=3)cc1 | i | i | i | 16.4µM | i | 23.1µM
CC(C)Oc1ccc(CNC(=O)Cc2ccc(NC(=O)N3CCSc4ncccc43)cc2)cc1 | nt | nt | i | 16µM | nt | 16µM
CCCc1c(C(=O)NNc2ccccc2OC)cnn1-c1ccccc1 | -52 | i | i | i | i | i
CC(=O)c1ccc(NS(=O)(=O)c2ccc(-c3coc(C)n3)cc2)cc1 | nt | nt | i | nt | nt | nt
Cc1nc(CNC(=O)c2cccc(S(=O)(=O)NCc3cnn(C)c3)c2)no1 | nt | nt | i | nt | nt | nt
